# Results taken from PubChem BioAssay (NCI).
# “And” between values parts separate entries of the source, which are not always exact repeats. Identical values can stand only once. This is part of a sample that, as a whole, favours compounds with a hit. Of some 79,000 tested, about 15% had one in any assay. More than one record can exist for a structure, and the calls need not agree. The source made the active and inactive calls. No stated cut-off is given here; in the data, active means growth inhibition above about 70%; inactive means the rest.
# Tests used:
# [1] = NCI Yeast Anticancer Drug Screen. Data for the rad52 strain (AID 147);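 further: 0% = growth of vehicle-treated control cultures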; conditions: S. cerevisiae rad52 mutant growth inhibition, stronger effect = higher value
# Method in brief: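 The repair-mutant yeast strain was incubated with compounds, then growth was read and inhibition derived relative to vehicle.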
# [2] = NCI Yeast Anticancer Drug Screen. Data for the wt1 strain (AID 149);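 further: 0% = growth of vehicle-treated wt1 cultures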; conditions: S. cerevisiae wt1 strain (SPY 50644) growth inhibition, stronger effect = higher value
# Method in brief: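 Vehicle-normalised growth inhibition; strain wt1; compound exposure.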
# [3] = NCI Yeast Anticancer Drug Screen. Data for the rad50EPP+ strain (AID 151);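 further: 0% = growth of vehicle-treated control cultures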; conditions: S. cerevisiae rad50 mutant strain, stronger effect = higher value
# Method in brief: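 Vehicle-normalised growth inhibition; rad50EPP+ yeast strain, altered in DNA damage repair, compound-treated.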
# [4] = NCI Yeast Anticancer Drug Screen. Data for the mgt1 strain (AID 153); conditions: S. cerevisiae mgt1 mutant growth inhibition, stronger effect = higher value
# Method in brief: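 Vehicle-normalized growth inhibition is determined in mgt1 yeast, a strain selected for a defined alteration in DNA repair or cell cycle control.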
# [5] = NCI Yeast Anticancer Drug Screen. Data for the rad50 strain (AID 155);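 further: 0% = growth of vehicle-only cultures of the same strain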; conditions: S. cerevisiae rad50 strain growth inhibition, stronger effect = higher value
# Method in brief: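 A DNA repair-deficient yeast mutant serves as the test organism; compound-induced growth inhibition is calculated against vehicle-treated cells.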
# [6] = NCI Yeast Anticancer Drug Screen. Data for the mec2-1 strain (AID 157); conditions: S. cerevisiae mec2-1 strain, stronger effect = higher value
# Method in brief: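 Mutant yeast (mec2-1) grown with compound; growth inhibition relative to vehicle control reported.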
# [7] = NCI Yeast Anticancer Drug Screen. Data for the rad14 strain (AID 159);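 further: 0% = growth of vehicle-treated control cultures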; conditions: S. cerevisiae rad14 strain growth inhibition, stronger effect = higher value
# Method in brief: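 Vehicle-treated cultures served as the baseline for growth inhibition of a DNA repair-mutant yeast strain exposed to each compound.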
# [8] = NCI Yeast Anticancer Drug Screen. Data for the sgs1 mgt1 strain (AID 161);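 further: 0% = growth of cultures given vehicle only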; conditions: S. cerevisiae sgs1 mgt1 strain, stronger effect = higher value
# Method in brief: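 Yeast cells carrying a defined DNA-repair defect were exposed to test compounds. Growth inhibition was measured relative to vehicle-treated controls.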
# [9] = NCI Yeast Anticancer Drug Screen. Data for the CLN2oe strain (AID 163);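 further: 0% = growth of vehicle-only control cultures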; conditions: S. cerevisiae CLN2oe strain, stronger effect = higher value
# Method in brief: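 Compounds are applied to yeast harbouring a defined cell-cycle control change; reduced growth compared with vehicle-treated controls gives the value.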
# [10] = NCI Yeast Anticancer Drug Screen. Data for the cln2 rad14 strain (AID 165);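 further: 0% = growth equal to vehicle treated cultures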; conditions: S. cerevisiae cln2 rad14 strain, stronger effect = higher value
# Method in brief: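 Readout is yeast growth inhibition versus vehicle-treated controls, using a strain with cln2 and rad14 alterations exposed to compound.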
# [11] = NCI Yeast Anticancer Drug Screen. Data for the bub3 strain (AID 167); conditions: S. cerevisiae bub3 mutant strain, stronger effect = higher value
# Method in brief: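 Inhibition values come from growth of compound-treated mutant yeast normalised to vehicle-treated controls.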
# [12] = NCI Yeast Anticancer Drug Screen. Data for the wt2 strain (AID 169);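 further: 0% = growth of vehicle-treated yeast cultures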; conditions: S. cerevisiae wt2 strain growth inhibition, stronger effect = higher value
# Method in brief: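 Against vehicle-treated controls, the growth of yeast exposed to each compound was compared, and the inhibition was recorded.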
# [13] = NCI Yeast Anticancer Drug Screen. Data for the mlh1 strain (AID 171);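 further: 0% = growth of vehicle-treated control cultures of the same strain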; conditions: S. cerevisiae mlh1 strain growth inhibition, stronger effect = higher value
# Method in brief: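 Measured: yeast growth. Reference: vehicle-treated controls. Organism: strain with a defined alteration affecting DNA damage repair or cell cycle control, treated with compound.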
# [14] = NCI Yeast Anticancer Drug Screen. Data for the sgs1 strain (AID 173);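 further: 0% = growth of vehicle-only control cultures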; conditions: S. cerevisiae sgs1 mutant, stronger effect = higher value
# Method in brief: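 Each compound was added to cultures of the altered yeast strain. Growth was recorded, and inhibition was derived by comparison with vehicle controls.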
# [15] = NCI Yeast Anticancer Drug Screen. Data for the mlh1 rad18 strain (AID 175); conditions: S. cerevisiae mlh1 rad18 strain growth inhibition, stronger effect = higher value
# Method in brief: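 Genetically defined yeast (DNA repair-deficient) exposed to compounds; growth inhibition determined relative to vehicle.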
# [16] = NCI Yeast Anticancer Drug Screen. Data for the rad18 strain (AID 177); conditions: S. cerevisiae rad18 mutant growth inhibition, stronger effect = higher value
# Method in brief: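 Vehicle-treated cultures served as the baseline for scoring compound-induced growth inhibition in DNA-repair-mutant yeast.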
# [17] = at 5.0 µM (retest, dose inferred, filed as 0.5)
# [18] = at 50.0 µM (retest, dose inferred, filed as 5.0)
structure (smiles),measurement,setting,value
O=C(O)c1ccccc1/C=N/N=C1c2ccccc2-c2ccccc21,growth inhibition,[1]; at 1.2 µM,-3% (inactive)
same,growth inhibition,[1]; at 3.7 µM,-1% (inactive)
same,growth inhibition,[1]; at 11.0 µM,-1% (inactive)
same,growth inhibition,[1]; at 33.0 µM,0% (inactive)
same,growth inhibition,[1]; at 100.0 µM,2% (inactive)
same,growth inhibition,[2]; at 1.2 µM,-1% (inactive)
same,growth inhibition,[2]; at 3.7 µM,0% (inactive)
same,growth inhibition,[2]; at 11.0 µM,1% (inactive)
same,growth inhibition,[2]; at 33.0 µM,0% (inactive)
same,growth inhibition,[2]; at 100.0 µM,7% (inactive)
same,growth inhibition,[3]; at 1.2 µM,-4% (inactive)
same,growth inhibition,[3]; at 3.7 µM,3% (inactive)
same,growth inhibition,[3]; at 11.0 µM,-2% (inactive)
same,growth inhibition,[3]; at 33.0 µM,9% (inactive)
same,growth inhibition,[3]; at 100.0 µM,15% (inactive)
same,growth inhibition,[4]; at 1.2 µM,-1% (inactive)
same,growth inhibition,[4]; at 3.7 µM,0% (inactive)
same,growth inhibition,[4]; at 11.0 µM,0% (inactive)
same,growth inhibition,[4]; at 33.0 µM,-1% (inactive)
same,growth inhibition,[4]; at 100.0 µM,3% (inactive)
same,growth inhibition,[5]; at 1.2 µM,0% (inactive)
same,growth inhibition,[5]; at 3.7 µM,-6% (inactive)
same,growth inhibition,[5]; [17],10% (inactive)
same,growth inhibition,[5]; at 11.0 µM,7% (inactive)
same,growth inhibition,[5]; at 33.0 µM,0% (inactive)
same,growth inhibition,[5]; [18],45% (inactive)
same,growth inhibition,[5]; at 50.0 µM,50.8% (inactive)
same,growth inhibition,[5]; at 100.0 µM,13% (inactive)
same,growth inhibition,[6]; at 1.2 µM,-2% (inactive)
same,growth inhibition,[6]; at 3.7 µM,-1% (inactive)
same,growth inhibition,[6]; [17],2% (inactive)
same,growth inhibition,[6]; at 11.0 µM,-2% (inactive)
same,growth inhibition,[6]; at 33.0 µM,0% (inactive)
same,growth inhibition,[6]; [18],15% (inactive)
same,growth inhibition,[6]; at 50.0 µM,61.4% (inactive)
same,growth inhibition,[6]; at 100.0 µM,11% (inactive)
same,growth inhibition,[7]; at 1.2 µM,0% (inactive)
same,growth inhibition,[7]; at 3.7 µM,-1% (inactive)
same,growth inhibition,[7]; at 11.0 µM,0% (inactive)
same,growth inhibition,[7]; at 33.0 µM,-10% (inactive)
same,growth inhibition,[7]; at 100.0 µM,8% (inactive)
same,growth inhibition,[8]; [17],-7% (inactive)
same,growth inhibition,[8]; [18],60% (inactive)
same,growth inhibition,[8]; at 50.0 µM,50% (inactive)
same,growth inhibition,[9]; at 1.2 µM,-4% (inactive)
same,growth inhibition,[9]; at 3.7 µM,0% (inactive)
same,growth inhibition,[9]; at 11.0 µM,0% (inactive)
same,growth inhibition,[9]; at 33.0 µM,-5% (inactive)
same,growth inhibition,[9]; at 100.0 µM,1% (inactive)
same,growth inhibition,[10]; [17],-23% (inactive)
same,growth inhibition,[10]; [18],79% (active)
same,growth inhibition,[10]; at 50.0 µM,45.7% (inactive)
same,growth inhibition,[11]; at 1.2 µM,-3% (inactive)
same,growth inhibition,[11]; at 3.7 µM,-1% (inactive)
same,growth inhibition,[11]; [17],-9% (inactive)
same,growth inhibition,[11]; at 11.0 µM,9% (inactive)
same,growth inhibition,[11]; at 33.0 µM,7% (inactive)
same,growth inhibition,[11]; [18],-3% (inactive)
same,growth inhibition,[11]; at 50.0 µM,48.5% (inactive)
same,growth inhibition,[11]; at 100.0 µM,4% (inactive)
same,growth inhibition,[12]; at 1.2 µM,-1% (inactive)
same,growth inhibition,[12]; at 3.7 µM,0% (inactive)
same,growth inhibition,[12]; at 11.0 µM,-1% (inactive)
same,growth inhibition,[12]; at 33.0 µM,0% (inactive)
same,growth inhibition,[12]; at 100.0 µM,5% (inactive)
same,growth inhibition,[13]; at 1.2 µM,1% (inactive)
same,growth inhibition,[13]; at 3.7 µM,2% (inactive)
same,growth inhibition,[13]; at 11.0 µM,1% (inactive)
same,growth inhibition,[13]; at 33.0 µM,-9% (inactive)
same,growth inhibition,[13]; at 100.0 µM,8% (inactive)
same,growth inhibition,[14]; at 1.2 µM,0% (inactive)
same,growth inhibition,[14]; at 3.7 µM,2% (inactive)
same,growth inhibition,[14]; at 11.0 µM,1% (inactive)
same,growth inhibition,[14]; at 33.0 µM,4% (inactive)
same,growth inhibition,[14]; at 100.0 µM,3% (inactive)
same,growth inhibition,[15]; [17],-1% (inactive)
same,growth inhibition,[15]; [18],39% (inactive)
same,growth inhibition,[15]; at 50.0 µM,68.5% (inactive)
same,growth inhibition,[16]; at 1.2 µM,-3% (inactive)
same,growth inhibition,[16]; at 3.7 µM,-1% (inactive)
same,growth inhibition,[16]; at 11.0 µM,2% (inactive)
same,growth inhibition,[16]; at 33.0 µM,-4% (inactive)
same,growth inhibition,[16]; at 100.0 µM,6% (inactive)
COc1ccc2c(c1)n([O-])c1ccccc1[n+]2=O,growth inhibition,[1]; at 1.2 µM,16% (inactive)
same,growth inhibition,[1]; at 3.7 µM,48% (inactive)
same,growth inhibition,[1]; at 11.0 µM,86% (active)
same,growth inhibition,[1]; at 33.0 µM,95% (active)
same,growth inhibition,[1]; at 100.0 µM,97% (active)
same,growth inhibition,[2]; at 1.2 µM,0% (inactive)
same,growth inhibition,[2]; at 3.7 µM,2% (inactive)
same,growth inhibition,[2]; at 11.0 µM,9% (inactive)
same,growth inhibition,[2]; at 33.0 µM,24% (inactive)
same,growth inhibition,[2]; at 100.0 µM,69% (inactive)
same,growth inhibition,[3]; at 1.2 µM,34% (inactive)
same,growth inhibition,[3]; at 3.7 µM,72% (active)
same,growth inhibition,[3]; at 11.0 µM,93% (active)
same,growth inhibition,[3]; at 33.0 µM,97% (active)
same,growth inhibition,[3]; at 100.0 µM,98% (active)
same,growth inhibition,[4]; at 1.2 µM,-1% (inactive)
same,growth inhibition,[4]; at 3.7 µM,2% (inactive)
same,growth inhibition,[4]; at 11.0 µM,9% (inactive)
same,growth inhibition,[4]; at 33.0 µM,33% (inactive)
same,growth inhibition,[4]; at 100.0 µM,88% (active)
same,growth inhibition,[5]; at 1.2 µM,18% (inactive)
same,growth inhibition,[5]; at 3.7 µM,33% (inactive)
same,growth inhibition,[5]; [17],66% (inactive) and 91% (active)
same,growth inhibition,[5]; at 11.0 µM,91% (active)
same,growth inhibition,[5]; at 33.0 µM,95% (active)
same,growth inhibition,[5]; [18],95% (active) and 98% (active)
same,growth inhibition,[5]; at 50.0 µM,-18.6% (inactive)
same,growth inhibition,[5]; at 100.0 µM,98% (active)
same,growth inhibition,[6]; at 1.2 µM,3% (inactive)
same,growth inhibition,[6]; at 3.7 µM,7% (inactive)
same,growth inhibition,[6]; [17],15% (inactive) and 27% (inactive)
same,growth inhibition,[6]; at 11.0 µM,19% (inactive)
same,growth inhibition,[6]; at 33.0 µM,50% (inactive)
same,growth inhibition,[6]; [18],75% (active) and 99% (active)
same,growth inhibition,[6]; at 50.0 µM,50.2% (inactive)
same,growth inhibition,[6]; at 100.0 µM,93% (active)
same,growth inhibition,[7]; at 1.2 µM,6% (inactive)
same,growth inhibition,[7]; at 3.7 µM,12% (inactive)
same,growth inhibition,[7]; at 11.0 µM,25% (inactive)
same,growth inhibition,[7]; at 33.0 µM,56% (inactive)
same,growth inhibition,[7]; at 100.0 µM,95% (active)
same,growth inhibition,[8]; [17],5% (inactive) and 73% (active)
same,growth inhibition,[8]; [18],71% (active) and 99% (active)
same,growth inhibition,[8]; at 50.0 µM,-13.2% (inactive)
same,growth inhibition,[9]; at 1.2 µM,-4% (inactive)
same,growth inhibition,[9]; at 3.7 µM,-7% (inactive)
same,growth inhibition,[9]; at 11.0 µM,-2% (inactive)
same,growth inhibition,[9]; at 33.0 µM,25% (inactive)
same,growth inhibition,[9]; at 100.0 µM,75% (active)
same,growth inhibition,[10]; [17],6% (inactive) and 22% (inactive)
same,growth inhibition,[10]; [18],90% (active) and 97% (active)
same,growth inhibition,[10]; at 50.0 µM,96.3% (active)
same,growth inhibition,[11]; at 1.2 µM,3% (inactive)
same,growth inhibition,[11]; at 3.7 µM,4% (inactive)
same,growth inhibition,[11]; [17],6% (inactive) and 10% (inactive)
same,growth inhibition,[11]; at 11.0 µM,14% (inactive)
same,growth inhibition,[11]; at 33.0 µM,60% (inactive)
same,growth inhibition,[11]; [18],85% (active) and 99% (active)
same,growth inhibition,[11]; at 50.0 µM,95.3% (active)
same,growth inhibition,[11]; at 100.0 µM,91% (active)
